From PubChem BioAssay (Tox21)
Results filed as inconclusive are left out. Unmarked numbers belong to inactive results. Calls come from the whole dose curve; as a rule, active = well fitted inhibition curve with a large enough effect in the signal ratio in the repeat runs, with a control signal flat; inconclusive = weak or mixed curves, or effect the other way; inactive = flat fitted curve, though single readings scatter; the % refers to the signal ratio.

The compounds below were run against D(2) dopamine receptor (Homo sapiens) (UniProt P14416) (assay: Dopamine D2 receptor (DRD2) small molecule antagonists, cell-based qHTS assay (AID 1963595)). Details: HEK293-DRD2 cAMP HTRF antagonist mode; series mostly up to 92.4 µM; activity change, negative = inhibition: at the top concentration.
Sequence of D(2) dopamine receptor (Homo sapiens) (P14416 whole entry, looked up): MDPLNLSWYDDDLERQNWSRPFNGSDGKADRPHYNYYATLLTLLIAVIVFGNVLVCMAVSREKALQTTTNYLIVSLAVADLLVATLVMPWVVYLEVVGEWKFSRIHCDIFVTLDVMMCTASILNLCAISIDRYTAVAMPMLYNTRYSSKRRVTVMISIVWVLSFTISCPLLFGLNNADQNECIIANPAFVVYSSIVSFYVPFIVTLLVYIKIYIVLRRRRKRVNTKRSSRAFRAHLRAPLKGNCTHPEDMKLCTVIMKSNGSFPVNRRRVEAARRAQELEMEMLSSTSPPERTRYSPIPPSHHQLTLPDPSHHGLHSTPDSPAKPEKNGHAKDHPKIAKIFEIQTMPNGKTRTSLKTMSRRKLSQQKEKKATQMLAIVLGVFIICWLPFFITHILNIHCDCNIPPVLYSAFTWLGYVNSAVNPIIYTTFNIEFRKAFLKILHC
Method in brief: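 HEK293 cells stably expressing DRD2, preincubated with 0.1 mM Ro20-1724 and compounds 10 min, were stimulated with 200 nM NKH477 plus 12 nM quinpirole for 30 min at room temperature; cAMP measured by HTRF (665/620 nm).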
% is set by controls: 0 for no effect and ±100 for the full control effect.

In order of rising “activity change, negative = inhibition” value:
1. O=CC(Br)(Br)Br  -10.4%
2. CCOP(=S)(OCC)Oc1cc(C)nc(N(CC)CC)n1  -7.25%
3. Cc1ccc(-c2c(Cl)nc(C#N)n2S(=O)(=O)N(C)C)cc1  -6.1%
4. CCOc1ccc(C(C)(C)COCc2cccc(Oc3ccccc3)c2)cc1  -2.77%
5. Nc1ccc2c(c1)Cc1ccccc1-2  -2.63%
6. CC(C)C(=O)Cl  -2.29%
7. CC(C)(C)c1ccc(CSc2cnn(C(C)(C)C)c(=O)c2Cl)cc1  -1.67%
8. OC(c1ccc(F)cc1)(c1cncnc1)c1ccccc1Cl (centres undefined)  -1.59%
9. CNN  -0.521%
10. NNCCO  0.49%
11. CCOCn1c(-c2ccc(Cl)cc2)c(C#N)c(Br)c1C(F)(F)F  0.966%
12. CCCCCl  2.89%
13. O=Cc1ccc2c(c1)OCO2  2.96%
14. CCN(CC)C(=S)[S-].CCN(CC)C(=S)[S-].[Zn+2]  4.26%
15. CC(C)(C)c1cc([N+](=O)[O-])cc([N+](=O)[O-])c1O  5.11%
16. O=S(=O)(Cl)c1ccccc1  5.23%
17. CCCSP(=S)(OCC)Oc1ccc(Cl)cc1Cl (centres undefined)  5.8%
18. ClSC(Cl)(Cl)Cl  8.5%
19. CC(Oc1cccc(Cl)c1)C(=O)O (centres undefined)  11.5%
20. N#Cc1cc(I)c(O)c(I)c1  16.2%

In order of rising “activity change, negative = inhibition” value:
1. O=C(N[C@H]1N=C(c2ccccc2F)c2cccc3c2N(CC3)C1=O)c1cc2ccccc2[nH]1  -9.74% [at 42.5 µM]
2. CC[C@H](C)[C@H]1O[C@]2(C=C[C@@H]1C)C[C@@H]1C[C@@H](C/C=C(\C)[C@@H](O[C@H]3C[C@H](OC)[C@@H](O[C@H]4C[C@H](OC)[C@@H](O)[C@H](C)O4)[C@H](C)O3)[C@@H](C)/C=C/C=C3\CO[C@@H]4[C@H](O)C(C)=C[C@@H](C(=O)O1)[C@]34O)O2  -7.74% [at 42.5 µM]
3. CCC1(C2=NCCN2)Cc2ccccc2O1 (centres undefined)  -5.54% [at 42.5 µM]
4. C[N+]1(C)[C@@H]2CC[C@H]1CC(OC(=O)C(CO)c1ccccc1)C2 (some centres undefined)  -5.1% [at 42.5 µM]
5. C=C1C[C@@H]2[C@H](CC[C@]3(C)C(=O)CC[C@@H]23)[C@@]2(C)C=CC(=O)C=C12  -0.274% [at 42.5 µM]
6. C[C@@H]1CC2=CC(=O)CC[C@@H]2[C@H]2CC[C@@]3(C)[C@@H](CC[C@]3(C)O)[C@@H]21  0.943% [at 42.5 µM]
7. O=[Se]=O  4.78% [at 42.5 µM]
8. CCC(CC)(CNC(=O)CCCO)c1cccc(OC)c1  8.19% [at 42.5 µM]

With `Nc1c(Br)cc(Br)c2c1C(=O)c1ccccc1C2=O` the activity change, negative = inhibition was 9% [at 18.9 µM].
